About 79,000 compounds went through this panel and 15% of them were active in at least one assay; those are over-represented in the sample as a whole. Values without a mark were called inactive. Calls of active or inactive are those of the source. Rule as the data show it: active = growth inhibition above about 70%; inactive = the rest.
What was measured:
[1] = NCI Yeast Anticancer Drug Screen. Data for the rad50 strain (AID 155);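 also: 0% = growth of vehicle-only cultures of the same strain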; conditions: S. cerevisiae rad50 strain growth inhibition, hits give high values
Method in brief: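 Growth of the mutant yeast was measured after compound exposure and referenced to vehicle-treated cultures.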

[2] = NCI Yeast Anticancer Drug Screen. Data for the mec2-1 strain (AID 157); conditions: S. cerevisiae mec2-1 strain, hits give high values
Method in brief: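 Mutant yeast (mec2-1) grown with compound; growth inhibition relative to vehicle control reported.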

[3] = NCI Yeast Anticancer Drug Screen. Data for the sgs1 mgt1 strain (AID 161);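 also: 0% = growth of cultures given vehicle only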; conditions: S. cerevisiae sgs1 mgt1 strain, hits give high values
Method in brief: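 Percent growth inhibition was derived by comparing compound-exposed mutant yeast with vehicle-exposed cultures. The strain carries alterations in DNA damage repair.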

[4] = NCI Yeast Anticancer Drug Screen. Data for the cln2 rad14 strain (AID 165);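 also: 0% = growth equal to vehicle treated cultures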; conditions: S. cerevisiae cln2 rad14 strain, hits give high values
Method in brief: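 Readout is yeast growth inhibition versus vehicle-treated controls, using a strain with cln2 and rad14 alterations exposed to compound.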

[5] = NCI Yeast Anticancer Drug Screen. Data for the bub3 strain (AID 167); conditions: S. cerevisiae bub3 mutant strain, hits give high values
Method in brief: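 Whole-cell yeast assay. The mutant strain was incubated with compounds, and growth inhibition was determined by comparison with vehicle-treated cells.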

[6] = NCI Yeast Anticancer Drug Screen. Data for the mlh1 rad18 strain (AID 175); conditions: S. cerevisiae mlh1 rad18 strain growth inhibition, hits give high values
Method in brief: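 Genetically defined yeast (DNA repair-deficient) exposed to compounds; growth inhibition determined relative to vehicle.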

[7] = at 5.0 µM (retest, dose inferred, filed as 0.5)
[8] = at 50.0 µM (retest, dose inferred, filed as 5.0)

With O=S(=O)(Nc1nccs1)c1ccc(N=Cc2cn(Cc3ccccc3)c3ccccc23)cc1 the growth inhibition [1, 7] was 3%, the growth inhibition [1, 8] was 53% and the growth inhibition ([1]; at 50.0 µM) was 82.3% (active). It also gave a growth inhibition [2, 7] of -3%, a growth inhibition [2, 8] of 7% and a growth inhibition ([2]; at 50.0 µM) of 36.4%. The growth inhibition [3, 7] was 3%, the growth inhibition [3, 8] was 57% and the growth inhibition ([3]; at 50.0 µM) was 85.9% (active). For the same molecule, the growth inhibition [4, 7] was 9%, the growth inhibition [4, 8] was 11% and the growth inhibition ([4]; at 50.0 µM) was 27.4%. For the same molecule, the growth inhibition [5, 7] was 1%, the growth inhibition [5, 8] was 8% and the growth inhibition ([5]; at 50.0 µM) was 9.5%. For the same molecule, the growth inhibition [6, 7] was 5%, the growth inhibition [6, 8] was 38% and the growth inhibition ([6]; at 50.0 µM) was 52.4%.

COc1cc(Nc2ccc(Oc3ccc(O)cc3)cc2)c2ncccc2c1 gave a growth inhibition [1, 7] of 6%, a growth inhibition [1, 8] of 31% and a growth inhibition ([1]; at 50.0 µM) of 42.5%. It also gave a growth inhibition [2, 7] of -12%, a growth inhibition [2, 8] of 51% and a growth inhibition ([2]; at 50.0 µM) of 53.1%. The growth inhibition [3, 7] was -12%, the growth inhibition [3, 8] was 34% and the growth inhibition ([3]; at 50.0 µM) was 22.4%. For the same molecule, the growth inhibition [4, 7] was 2%, the growth inhibition [4, 8] was 22% and the growth inhibition ([4]; at 50.0 µM) was 57.4%. For the same molecule, the growth inhibition [5, 7] was -9%, the growth inhibition [5, 8] was 5% and the growth inhibition ([5]; at 50.0 µM) was 7.85%. For the same molecule, the growth inhibition [6, 7] was 14%, the growth inhibition [6, 8] was 59% and the growth inhibition ([6]; at 50.0 µM) was 76% (active).

CC(C)C(=O)c1ccc2ccccc2c1O gave a growth inhibition [1, 7] of -1%, a growth inhibition [1, 8] of 1% and a growth inhibition ([1]; at 50.0 µM) of 21.4%. It also gave a growth inhibition [2, 7] of 2%, a growth inhibition [2, 8] of -1% and a growth inhibition ([2]; at 50.0 µM) of -9.8%. It also gave a growth inhibition [3, 7] of -13%, a growth inhibition [3, 8] of -8% and a growth inhibition ([3]; at 50.0 µM) of 4.35%. It also gave a growth inhibition [4, 7] of 3%, a growth inhibition [4, 8] of 0% and a growth inhibition ([4]; at 50.0 µM) of 12.2%. For the same molecule, the growth inhibition [5, 7] was 5%, the growth inhibition [5, 8] was 6% and the growth inhibition ([5]; at 50.0 µM) was 0.5%. For the same molecule, the growth inhibition [6, 7] was -1%, the growth inhibition [6, 8] was 1% and the growth inhibition ([6]; at 50.0 µM) was 1.05%.

O=C(Sc1ccccc1)C1OC12CCCCC2 (stereo not given) gave a growth inhibition [1, 7] of -160%, a growth inhibition [1, 8] of -116% and a growth inhibition ([1]; at 50.0 µM) of 50.5%. For the same molecule, the growth inhibition [2, 7] was -48%, the growth inhibition [2, 8] was -44% and the growth inhibition ([2]; at 50.0 µM) was 31.2%. The growth inhibition [3, 7] was -68%, the growth inhibition [3, 8] was -47% and the growth inhibition ([3]; at 50.0 µM) was 63.8%. It also gave a growth inhibition [4, 7] of -62%, a growth inhibition [4, 8] of -75% and a growth inhibition ([4]; at 50.0 µM) of -8.05%. It also gave a growth inhibition [5, 7] of -65%, a growth inhibition [5, 8] of -57% and a growth inhibition ([5]; at 50.0 µM) of 8.8%. The growth inhibition [6, 7] was -122%, the growth inhibition [6, 8] was -90% and the growth inhibition ([6]; at 50.0 µM) was 50.1%.

In the case of O=C1c2cccc3cc4ccccc4c(c23)C(=O)N1CCCNCCNCCCN1C(=O)c2cccc3cc4ccccc4c(c23)C1=O, the growth inhibition [1, 7] was 94% (active), the growth inhibition [1, 8] was 98% (active) and the growth inhibition ([1]; at 50.0 µM) was 90.1% (active). The growth inhibition [2, 7] was 96% (active), the growth inhibition [2, 8] was 98% (active) and the growth inhibition ([2]; at 50.0 µM) was 85.2% (active). The growth inhibition [3, 7] was 96% (active), the growth inhibition [3, 8] was 98% (active) and the growth inhibition ([3]; at 50.0 µM) was 86.5% (active). For the same molecule, the growth inhibition [4, 7] was 83% (active), the growth inhibition [4, 8] was 98% (active) and the growth inhibition ([4]; at 50.0 µM) was 88% (active). The growth inhibition [5, 7] was 98% (active), the growth inhibition [5, 8] was 98% (active) and the growth inhibition ([5]; at 50.0 µM) was 87.8% (active). The growth inhibition [6, 7] was 94% (active), the growth inhibition [6, 8] was 97% (active) and the growth inhibition ([6]; at 50.0 µM) was 91% (active).

In the case of Cc1c2ccncc2c(C)c2c1[nH]c1ccc(OCCN(C)C)cc12, the growth inhibition [1, 7] was 28%, the growth inhibition [1, 8] was 93% (active) and the growth inhibition ([1]; at 50.0 µM) was 99% (active). For the same molecule, the growth inhibition [2, 7] was 5%, the growth inhibition [2, 8] was 43% and the growth inhibition ([2]; at 50.0 µM) was 77.3% (active). For the same molecule, the growth inhibition [3, 7] was 5%, the growth inhibition [3, 8] was 53% and the growth inhibition ([3]; at 50.0 µM) was 93.3% (active). For the same molecule, the growth inhibition [4, 7] was 7%, the growth inhibition [4, 8] was 40% and the growth inhibition ([4]; at 50.0 µM) was 71.8% (active). The growth inhibition [5, 7] was 4%, the growth inhibition [5, 8] was 32% and the growth inhibition ([5]; at 50.0 µM) was 88.9% (active). The growth inhibition [6, 7] was 7%, the growth inhibition [6, 8] was 51% and the growth inhibition ([6]; at 50.0 µM) was 96.3% (active).

For CC(C)C1=C(O)c2ccccc2C(=O)C1=O, the growth inhibition [1, 7] was -9%, the growth inhibition [1, 8] was 97% (active) and the growth inhibition ([1]; at 50.0 µM) was 86.8% (active). The growth inhibition [2, 7] was 13%, the growth inhibition [2, 8] was 94% (active) and the growth inhibition ([2]; at 50.0 µM) was 78.7% (active). The growth inhibition [3, 7] was 38%, the growth inhibition [3, 8] was 97% (active) and the growth inhibition ([3]; at 50.0 µM) was 90.5% (active). For the same molecule, the growth inhibition [4, 7] was -21%, the growth inhibition [4, 8] was 86% (active) and the growth inhibition ([4]; at 50.0 µM) was 62.6%. The growth inhibition [5, 7] was 11%, the growth inhibition [5, 8] was 97% (active) and the growth inhibition ([5]; at 50.0 µM) was 84.3% (active). The growth inhibition [6, 7] was 18%, the growth inhibition [6, 8] was 98% (active) and the growth inhibition ([6]; at 50.0 µM) was 90.2% (active).

In the case of O=C(N/C(=C\c1ccc(Br)cc1)c1nc2ccccc2[nH]1)c1ccccc1, the growth inhibition [1, 7] was 3%, the growth inhibition [1, 8] was 59% and the growth inhibition ([1]; at 50.0 µM) was 73.4% (active). For the same molecule, the growth inhibition [2, 7] was -17%, the growth inhibition [2, 8] was 27% and the growth inhibition ([2]; at 50.0 µM) was 95.8% (active). For the same molecule, the growth inhibition [3, 7] was -2%, the growth inhibition [3, 8] was 60% and the growth inhibition ([3]; at 50.0 µM) was 68%. The growth inhibition [4, 7] was -6%, the growth inhibition [4, 8] was 41% and the growth inhibition ([4]; at 50.0 µM) was 66.9%. For the same molecule, the growth inhibition [5, 7] was 6%, the growth inhibition [5, 8] was 78% (active) and the growth inhibition ([5]; at 50.0 µM) was 88.4% (active). For the same molecule, the growth inhibition [6, 7] was 2%, the growth inhibition [6, 8] was 21% and the growth inhibition ([6]; at 50.0 µM) was 96.5% (active).

With O=C1c2ccccc2C(=O)c2c1cc(O)c(O)c2O the growth inhibition [1, 7] was 17%, the growth inhibition [1, 8] was 95% (active) and the growth inhibition ([1]; at 50.0 µM) was 83.2% (active). For the same molecule, the growth inhibition [2, 7] was 20%, the growth inhibition [2, 8] was 92% (active) and the growth inhibition ([2]; at 50.0 µM) was 77.5% (active). The growth inhibition [3, 7] was 23%, the growth inhibition [3, 8] was 95% (active) and the growth inhibition ([3]; at 50.0 µM) was 81.5% (active). The growth inhibition [4, 7] was 2%, the growth inhibition [4, 8] was 88% (active) and the growth inhibition ([4]; at 50.0 µM) was 59.2%. The growth inhibition [5, 7] was 13%, the growth inhibition [5, 8] was 91% (active) and the growth inhibition ([5]; at 50.0 µM) was 70.7% (active). The growth inhibition [6, 7] was 35%, the growth inhibition [6, 8] was 95% (active) and the growth inhibition ([6]; at 50.0 µM) was 82% (active).

With CCN(CCCOc1ccccc1)CCN(CC)CCCOc1ccccc1 the growth inhibition [1, 7] was 1%, the growth inhibition [1, 8] was 13% and the growth inhibition ([1]; at 50.0 µM) was 34.5%. It also gave a growth inhibition [2, 7] of 19%, a growth inhibition [2, 8] of 38% and a growth inhibition ([2]; at 50.0 µM) of 33.2%. For the same molecule, the growth inhibition [3, 7] was 1%, the growth inhibition [3, 8] was 59% and the growth inhibition ([3]; at 50.0 µM) was 60.9%. For the same molecule, the growth inhibition [4, 7] was 0%, the growth inhibition [4, 8] was 11% and the growth inhibition ([4]; at 50.0 µM) was 73.2% (active). It also gave a growth inhibition [5, 7] of 2%, a growth inhibition [5, 8] of 14% and a growth inhibition ([5]; at 50.0 µM) of 42%. It also gave a growth inhibition [6, 7] of 15%, a growth inhibition [6, 8] of 44% and a growth inhibition ([6]; at 50.0 µM) of 35.6%.
